Source: PubChem
FBPA Giardia inh: qHTS Assay for Inhibitors of Fructose-1,6-bisphosphate Aldolase from Giardia Lamblia. Potency, µM (highest dose often 59.6 µM), for inactives: top-dose activity, negative = inhibition, hits mostly inhibitors. actives 0.71% (n = 290,000). purified Giardia FBPA. A8B2U2; note: potency is the fitted concentration of half-maximal effect; nearly all actives have a fitted effect of over 55% in size
Target sequence (A8B2U2 whole entry, looked up): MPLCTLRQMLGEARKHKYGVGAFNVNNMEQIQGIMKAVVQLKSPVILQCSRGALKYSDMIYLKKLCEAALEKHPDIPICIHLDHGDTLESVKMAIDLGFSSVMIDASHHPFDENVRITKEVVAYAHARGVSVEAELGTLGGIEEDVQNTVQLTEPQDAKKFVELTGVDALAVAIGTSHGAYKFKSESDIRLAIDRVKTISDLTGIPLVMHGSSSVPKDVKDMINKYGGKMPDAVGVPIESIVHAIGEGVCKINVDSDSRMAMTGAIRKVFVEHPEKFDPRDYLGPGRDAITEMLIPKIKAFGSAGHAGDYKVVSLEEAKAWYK
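Giardia FBPA (40 nM reagent) was preincubated 10 min at RT with compound (up to 57.5 uM final), then substrate plus GAPDH/TPI/NAD/arsenate coupling system with diaphorase/resazurin was added; resorufin fluorescence (525/598 nm) was read after 20 min.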
VACV mCherry inh: qHTS for Stage-Specific Inhibitors of Vaccinia Orthopoxvirus: mCherry Reporter Primary qHTS. actives 0.63% (n = 310,000). Vaccinia virus mCherry reporter infection, fluorescence. Potency, µM (titrated, usually from 36.5 µM), without a hit: top-dose activity change, negative = inhibition, most hits filed as inhibitors; calls by dose curve; tested in A549 cells; note: potency is the fitted concentration of half-maximal effect; nearly all actives have a fitted effect of over 35% in size
FMDV antiviral: High Throughput Screening for Foot and Mouth Disease Virus Antivirals; FMDV antiviral cell-based qHTS; Potency, µM (highest dose often 57.9 µM), for inactives: at the highest dose activity change, negative = inhibition, usual class: inhibitors; actives 1.2% (n = 410,000); calls by dose curve; tested in HEK293T cells; note: read-out not given here; potency is the fitted concentration of half-maximal effect; nearly all actives have a fitted effect of over 45% in size
HCV inhibitor: qHTS Assay for Inhibitors of Hepatitis C Virus (HCV). AID 651820, 2012. actives 3.4% (n = 340,000). Huh7.5.1 HCVcc-Cre infection, luciferase reporter, 44 h. Potency, µM (highest dose often 41.8 µM), for the others: at the top dose activity change, negative = inhibition, usual class: inhibitors; note: potency is the fitted concentration of half-maximal effect
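Reporter virus HCVcc-Cre (~0.5 moi) infects cells exposed to compound; seeding density 1,000 cells/well with 4 h settling beforehand. Luminescence, 15 sec read, taken 44 h post-infection following a 15 min RT substrate incubation.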
HCMV inh: qHTS Assay for inhibitors of the human cytomegalovirus (HCMV); activity change, negative = inhibition, % at 57.5 µM; HFF cells, HCMV-luciferase reporter, 72 h; active compounds read low; AID 1259415, 2018; actives 4.5% (n = 410,000); in the data active = activity change below about -60%; inconclusive = no clear call, values can overlap the other calls; inactive = above about -39%
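Compounds were evaluated in HFFs infected with an HCMV luciferase reporter virus (MOI 1 PFU/cell). Luciferase in lysates collected 72 h post infection served as the replication measure.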
Vaccinia Venus: qHTS for Stage-Specific Inhibitors of Vaccinia Orthopoxvirus: Venus Reporter Primary qHTS; Vaccinia virus Venus reporter expression, fluorescence; Potency, µM (top dose mostly 36.5 µM), without a hit: at the top dose activity change, negative = inhibition, most hits filed as inhibitors; actives 0.46% (n = 330,000); AID 720580, 2013; calls by dose curve; tested in A549 cells; note: potency is the fitted concentration of half-maximal effect; nearly all actives have a fitted effect of over 30% in size
* = called active by the depositor; i = inactive; ? = inconclusive; / = not tested or not shown; [ ] = another dose, or the depositor's remark. A selection: hits, their analogues and other compounds. The true share with any hit is near 7.5%. Unless noted, calls come from the whole dose curve; as a rule, active = well fitted curve in the direction sought with a large enough effect; inconclusive = small, poorly fitted or top-dose-only effect, or another doubt; inactive = no such curve, though single readings can be large; an effect the other way counts as inactive or inconclusive. % is set by controls: 0 for no effect and ±100 for the full control effect.

SMILES | FBPA Giardia inh | VACV mCherry inh | FMDV antiviral | HCV inhibitor | HCMV inh | Vaccinia Venus
COc1ccc(COC(=O)C2=C(C)NC(=O)NC2c2ccc(OC)cc2)cc1 (stereo not given) | 13% | / | ? | ? | -64* | /
CCc1c(C)nc(Nc2nc(C)c3ccc(OC)cc3n2)[nH]c1=O | -2% | ? | / | ? | 19 | ?
COc1cc(/C=C/c2ccc3cccc(O)c3n2)cc(OC)c1OC | 9% | 8.9µM* | 1% | ? | -94* | -22%
Cc1nc(-c2ccc(S(=O)(=O)N3CCCCCC3)cc2)cs1 | 3% | / | -12% | -5% | -32 | ?
O=c1c(-c2ccc3c(c2)OCCO3)coc2cc(O)cc(O)c12 | 0% | / | 44% | -5% | 129 | /
C#CCN(C[C@@H]1[C@@H](OC(=O)NCc2ccccc2F)[C@@H](OC(=O)NCc2ccccc2F)Cn2c(=O)ccc(=O)n21)S(=O)(=O)c1ccc(C)cc1 | / | ? | 14µM* | / | -100* | 7.1µM*
O=C(NCCn1cc(SCc2cccc(F)c2)c2ccccc21)c1cccc(C(F)(F)F)c1 | / | ? | ? | / | -92* | ?
CCOC(=O)N1CCN(Cc2nc3cc(NC(C)=O)ccc3n2C(C)C)CC1 | / | -16%[7.34 µM] | -16% | / | 69 | -8%[7.34 µM]
Cc1ccc(CNC(=O)c2ccc(CSCc3c(F)cccc3Cl)o2)cc1 | / | -2% | 0% | / | -6 | 6%
COc1cc(C(=S)N2CCCC2)ccc1OS(=O)(=O)c1ccc(NC(C)=O)cc1 | 6% | / | 20µM* | 10µM* | -36 | /
Nc1ncnc2c1ncn2C1C=C(CO)C(O)C1O (stereo not given) | / | 1.1µM* | -1% | ? | / | ?
Clc1ccc(-n2cnc3c(Cl)ncnc32)cc1Cl | / | i | -27% | ? | 4 | -3%
Cc1cc2c(n1-c1ccc(C(=O)NCCc3ccc(Cl)cc3)cc1)CCCC2 | / | -24% | -9% | / | -22 | -8%
CCc1ccc(NC(=O)c2ccc(F)c(S(=O)(=O)NC3CCCCCC3)c2)cc1 | / | ? | 6% | / | -79* | ?
CCN(CC)Cc1c(O)ccc2c(=O)c(Oc3ccccc3OC)coc12 | 1% | i | -14% | 6% | -61* | 0%
COc1ccc(OCC(NS(=O)(=O)c2ccc(-n3cnnn3)cc2)C(C)C)cc1 (stereo not given) | / | / | -18% | 40µM* | -5 | /
Cc1ccccc1NC(=O)c1ccc(F)c(S(=O)(=O)N(C)Cc2ccccc2)c1 | / | ? | ? | / | ? | -29%
Cc1ccc(N(CC(=O)N2CC(=O)Nc3ccccc32)S(=O)(=O)c2ccc3c(c2)OCCO3)cc1 | -5% | / | 5% | 9% | -63* | /
COc1ccc(C(=O)Nc2ccccc2C(=O)N(Cc2ccco2)C(C(N)=O)C(C)C)cc1 (stereo not given) | 5% | / | -3% | -22% | -76* | /
Cc1ccc(/C=C2\SC(=S)N(CCCC(=O)Nc3ccc(O)cc3)C2=O)cc1 | 4% | -25% | -5% | -29% | -95* | -5%
COc1ccc(N(CC(=O)Nc2ccc3c(c2)OCCO3)S(=O)(=O)c2cccc(C)c2)cc1 | / | -29% | -7% | ? | -77* | -12%
CC1(C)Cc2c(sc3ncn(N)c(=N)c23)CO1 | 2% | i | -22% | -2% | -9 | -7%
COc1cccc(NS(=O)(=O)c2ccc3c(c2)CCCN3C(C)=O)c1 | 4% | -21% | / | -11% | -60* | -13%
COc1ccc(-c2ccc(SCc3cccnc3)nn2)cc1OC | -3% | i | -15% | ? | -63* | -10%
CCOc1ccc(OCC(=O)Nc2ccc(N3CCCCC3)cc2)cc1 | / | i | -14% | ? | 59 | -14%
SMILES | FBPA Giardia inh | VACV mCherry inh | FMDV antiviral | HCV inhibitor | HCMV inh | Vaccinia Venus
CCc1cc(-c2[nH]ncc2-c2ccc3c(c2)OCO3)c(O)cc1O | -29% | ? | / | ? | -99* | ?
C#CCOCCOCCOCCNc1nc(N2CCN(C(=O)CCCCCCCCCCNC(=O)[C@@H](CCSC)n3cc(CCO)nn3)CC2)nc(N2CCN(C(=O)CCCCCCCCCCNC(=O)[C@@H]([C@H](C)O)n3cc(C)nn3)CC2)n1 | / | -1% | -24% | -13% | -72* | ?
C=CCC[C@@H](Cc1ccc(F)cc1)C(=O)OC[C@@H]1CCCN1C(=O)[C@H](CC=C)CC(=O)N[C@H](CO)Cc1ccccc1 | / | ? | ? | 10µM* | 42 | ?
CC1(C)C=Cc2cc(-c3coc4cc(O)cc(O)c4c3=O)cc(O)c2O1 | / | -16% | 24% | 11µM* | -61* | -3%
Cc1ccc(C(=O)CC(=O)c2cc(Cl)ccc2O)cc1 | -12% | i | 74% | 13µM* | ? | -27%
COc1ccccc1N(CC1CO1)S(=O)(=O)c1ccccc1 (stereo not given) | -3% | -10% | -5% | 15% | 20 | -8%
CCc1ccc(-c2n[nH]nc2C2=CC(=O)C[C@H](c3ccc(F)cc3)C2)cc1 | / | ? | ? | / | -21 | ?
CC(C)=NO[C@@H](C)c1cn([C@@H]2COC[C@@H]2O)nn1 | -1%[12.9 µM] | / | / | / | / | /
Cc1ccccc1-n1c(O)c(C=Nc2ccc3c(c2)OCO3)c(=O)[nH]c1=O | -11% | i | -15% | 19% | 4 | -5%
COCC1CCN(C(=O)c2cc(COc3ccc4ncccc4c3)on2)CC1 | -1% | -24% | ? | 1.1µM* | -75* | -22%
COC(=O)CCC(=O)NC(=S)Nc1sc(C)c(C)c1C(N)=O | -13% | ? | 14% | 1% | ? | -19%
O=[N+]([O-])c1nn(-c2ccccc2)n(O)c1=NC1CCN(Cc2ccccc2)CC1 | -10% | ? | -18% | 2µM* | ? | ?
O=C(Nc1nc2c(ccc3ccccc32)s1)c1ccco1 | / | / | 0% | 25µM* | 83 | /
COc1cc(C(=O)N/N=C/c2ccsc2C)cc(OC)c1OC | 3% | ? | -13% | ? | -79* | ?
